This excerpt belongs to a sample that is enriched for hits.
DUSP3 inh = VHR1 (DUSP3) phosphatase inhibition; recombinant VHR phosphatase, colorimetric substrate read-out; inhibition, % at 20 µM; 50,000 compounds, 0.7% hits; AID 1992; in the data active = inhibition above about 60%
Target sequence (P51452 whole entry, looked up): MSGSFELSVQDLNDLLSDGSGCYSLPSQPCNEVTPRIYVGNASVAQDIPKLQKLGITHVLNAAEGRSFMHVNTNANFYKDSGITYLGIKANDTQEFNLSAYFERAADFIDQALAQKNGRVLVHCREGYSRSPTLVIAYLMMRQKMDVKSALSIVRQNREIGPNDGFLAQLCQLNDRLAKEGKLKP
Active calls of the source: *.

SMILES	DUSP3 inh
CCOc1cc(/C=C2\SC(=S)N(Cc3ccco3)C2=O)ccc1O	17
COc1ccc(-n2nc3cc(C)c(NC(=O)c4cc(Cl)ccc4OC)cc3n2)cc1	110*
O=C(c1ccccc1)N1N=C(c2ccc([N+](=O)[O-])cc2)CC1(O)C(F)(F)F (stereo not drawn)	10
Cc1cc(/C=C2/NC(=S)NC2=O)c(C)n1-c1ccc(Br)cc1	-24
CCCCNCCCCCOc1ccccc1C(C)(C)C	-15
Cc1ccc(/C=C(\C#N)c2nc(-c3cccc([N+](=O)[O-])c3)cs2)o1	21
Cc1ccc(C(=O)Nc2sc(C)c(C)c2C(=O)OC(C)C)o1	14
CCOc1ccc2nc(NC(=O)c3ccccc3[N+](=O)[O-])sc2c1	-76
CCCCOc1ccc(C(=O)Nc2sc(C)c(CC)c2C(N)=O)cc1	70*
CCOc1ccccc1-n1c(O)c(C=C2C=CC=N2)c(=O)[nH]c1=O	8
O=C(O)CN1C(=O)/C(=C\c2ccc(-c3ccccc3Cl)o2)SC1=S	83*
Cc1cc(C)cc(OCCCNCCO)c1	-13
CCn1c(CCCO)nc2ccccc21	-5
CC1=C/C(=N/S(=O)(=O)c2ccc(C)cc2)C=C(Cl)C1=O	58
CCOc1ccc(C(=O)Nc2ccc(Br)cn2)cc1Cl	-2
CSc1ccc(C2CC(=O)Nc3c2cc(Br)c2ccccc32)cc1 (stereo not drawn)	28
COC(=O)C1=C(C)NC(=O)NC1c1ccc(SC)cc1 (stereo not drawn)	2
CCC1=NN2C(=N)/C(=C/c3ccc(OCc4ccc(Br)cc4)c(OC)c3)C(=O)N=C2S1	6
COc1ccc(C2CC(=O)C3=C(C2)Nc2ccccc2NC3c2ccccc2OCc2ccccc2)cc1OC (stereo not drawn)	98*
Cc1ccccc1-c1cc(C(=O)Nc2ccccc2C(F)(F)F)c2ccccc2n1	8
CCC(CO)Nc1cc(N2CCOCC2)ccc1[N+](=O)[O-] (stereo not drawn)	-11
Cc1ccc(C2Nc3ccc(C(=O)c4ccccc4)cc3NC3=C2C(=O)CCC3)o1 (stereo not drawn)	101*
Cc1ccc(C)n1-c1ccc(Cl)cc1C(=O)O	85*
Cc1cccc(OC(=O)COc2ccc(Cl)cc2Cl)c1	10
N#Cc1c(N)sc2c1CCCCCC2	18
SMILES	DUSP3 inh
CCOC(=O)C1=C(C)N=c2s/c(=C\c3ccccc3OC)c(=O)n2C1c1ccc(C)cc1 (stereo not drawn)	-9
CCC/C(O)=C1\C(=O)CC(C)(C)CC1=Nc1ccc([N+](=O)[O-])cc1	-3
CCOc1cccc(-c2cc(C(=O)N3CCC(C)CC3)c3ccccc3n2)c1	9
CC(C)c1ccc(/C=C2\SC(=S)NC2=O)cc1[N+](=O)[O-]	79*
Cc1ccc(C)n1-c1ccc(C(=O)NN)c(Cl)c1	90*
CCOc1ccccc1NS(=O)(=O)Cc1ccccc1	-19
CCCCCCCNc1ccc(NC(=O)c2ccccc2)c2c1C(=O)c1ccccc1C2=O	-15
CC(CNS(=O)(=O)c1ccccc1)c1ccccc1 (stereo not drawn)	-4
CCCC1=NN2C(=N)/C(=C/c3ccc(-c4ccccc4C(=O)OC)o3)C(=O)N=C2S1	116*
COc1ccc(C2CC(=O)C3=C(C2)Nc2ccccc2NC3c2ccc(OC)c(OC)c2)cc1 (stereo not drawn)	7
O=C(CSC1CC(=O)N(c2cccc(Br)c2)C1=O)Nc1ccc(Cl)cc1 (stereo not drawn)	-10
Nc1ccc2nc(SCc3ccc(C(=O)O)cc3)sc2c1	7
COc1ccc(NC(=O)C(=O)NCCCN2CCOCC2)cc1	-7
CCc1ccc(N2C(=O)/C(=C/c3ccc(I)o3)C(=O)NC2=S)cc1	42
COc1ccc(CCNC(=O)CN(c2ccc(C)cc2)S(=O)(=O)c2ccc(F)cc2)cc1OC	12
Cc1ccc(C)n1-c1ccc(O)c(C(=O)O)c1	2
O=C1/C(=C\c2ccc(-c3cccc(Cl)c3)o2)SC(=S)N1CCS(=O)(=O)O	91*
COc1cc(/C=N/NC(=O)/C(=C\C=C\c2ccccc2)NC(=O)c2ccccc2)cc(OC)c1O	12
Cc1cc(C)c(C(=O)/C=C/c2ccc(-c3ccccc3)o2)cc1C	10
Cc1ccc(C(=O)Nc2sc3c(c2C(=O)N2CCC(C(N)=O)CC2)CCCC3)cc1	37
Cc1ccc(/C=C2/SC(=S)N(C(C)C(=O)O)C2=O)cc1 (stereo not drawn)	-21
CCOC(=O)c1ccc(N2NC(=O)/C(=C/c3ccc(Cl)c([N+](=O)[O-])c3)C2=O)cc1	-9
COc1ccc(N2C(=O)NC(=O)/C(=C/c3cccc(OC)c3O)C2=O)cc1	77
Cc1ccccc1NC(=O)C(=O)NNC(=O)c1ccccc1C	-4
CN1C(=O)NC(=O)/C(=C\c2cc(Cl)c(O)c(Cl)c2)C1=O	5
Cc1ccc(C)n1-n1cnc2sc3c(c2c1=O)CCCC3	7
O=C1C=CC(=O)C(/C(=C/NCc2ccccc2)[N+](=O)[O-])=C1	86*
COc1ccc(OC)c(C2/C(=C(\O)c3ccccc3)C(=O)C(=O)N2Cc2cccnc2)c1 (stereo not drawn)	-18
O=C(CSCC(=O)c1ccc(F)cc1)Nc1ccc2ccccc2c1	2

Screening results from PubChem.
